The record followed here is PMC5540273 (PLoS ONE, 2017).
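Further: KINOMEscan kinase panel screen.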

In this assay the test system is T1, ERK2.
T1 construct: gene MAPK1
The settings on record: concentration: 1 μM, replicates: in singlicate; n = 1.
As to `Cl.c1ccc(-c2ccc3c(Nc4ccc5[nH]ncc5c4)ccnc3c2)nc1` [GW440137], the “%Inh” value was 0%.
Under `COc1cccc(-c2ccc3c(NC(=O)C4CC4)n[nH]c3n2)c1` [SB-710903] stands 0%.
As for `COc1cccc(C(=O)Nc2cccc(Oc3ccc4nc(NC(=O)C5CC5)cn4n3)c2)c1`, the “%Inh” value was determined as 6%.
Regarding `CNC(=O)c1ccccc1Nc1nc(Nc2ccc(N3CCOCC3)cc2)ncc1Cl.Cl` [GSK1576028], the “%Inh” value came to 68%.
Then `O=C(Nc1cccc(Oc2ccc3nc(NC(=O)C4CC4)cn3n2)c1)c1ccccc1C(F)(F)F`, with 0%.
Then `Cc1ccc(S(=O)(=O)Nc2ccc(Nc3nccc(Nc4cccc5[nH]ncc45)n3)cc2)cc1` [GSK581271], with 0%; and `Cc1cccc(NC(=O)Nc2ccc(Oc3ncnc4ccn(C)c34)cc2)c1`, with 20%; and `CC(=O)Nc1nc2cnc(Nc3cc(NC(=O)c4cccc(C5(C#N)CC5)c4Cl)ccc3C)nc2s1`, with 14%.
Regarding `COc1cccc(C2=C(Nc3ccc(Cl)c(C(=O)O)c3)C(=O)NC2=O)c1` [SB-390769], the “%Inh” value is listed as 0%.
Under `CN(C)S(=O)(=O)c1cc(-c2ccc3nccc(-c4cccc(S(N)(=O)=O)c4)c3c2)cnc1N` [GSK1669921] stands 0%.
Under `O=C(Nc1ccccc1F)NC1CCN(c2ccnc(Nc3ccc(F)cc3)n2)CC1` [GSK1379800] stands 0%; under `O=C(Nc1n[nH]c2cc(-c3ccoc3)ccc12)C1CC1` [SB-738481], 0%; under `CSc1cccc2c(-c3ccncn3)c(-c3ccc(F)cc3)nn12` [GW514786], 6%.
Under `CN(c1ccc(NC(=O)Nc2cc(C(F)(F)F)ccc2F)cc1)c1ccnc(Nc2ccc(S(N)(=O)=O)cc2)n1` [GW809893] stands 0%.
As for `O=C(Nc1cccc(-c2nn3ncccc3c2-c2ccnc(Nc3ccccc3)n2)c1)c1c(F)cccc1F` [GSK198271], the “%Inh” value was determined as 6%.
Under `c1ccc(-c2n[nH]cc2Nc2ccnc3ccccc23)nc1` [GW694077] stands 0%; under `Cl.Cl.NCC(C(=O)Nc1cc(Br)c(-c2ccnc3[nH]ccc23)s1)c1ccccc1` (stereo not shown) [GSK1269851], 0%; under `O=C(Nc1cccc(-c2nn3ccccc3c2-c2ccnc(Nc3cccc(C(F)(F)F)c3)n2)c1)c1c(F)cccc1F` [GSK292658], 0%.
Turning to `Cc1ccc(C)c(NC(=O)NC2CCN(c3ccnc(Nc4ccc(F)cc4)n3)C2)c1` (stereo not shown) [GSK1379720], the “%Inh” value amounted to 0%.
Then `COCCOCCOc1cc2ncc3c4ccc(C#N)cc4[nH]c3c2cc1OC`, with 6%.
Then `CN1CCN(Cc2cccc(-c3ccc4c(Nc5ccc(Oc6ccccc6)cc5)ccnc4c3)c2)CC1` [GW578342], with 0%; and `Cl.Cl.NCC(NCc1ccc(-c2ccnc3[nH]ccc23)s1)c1ccccc1` (stereo not shown) [GSK1321565], with 0%.
Then `Cn1cc(-c2ccc3c(c2)CCN3C(=O)Cc2cccc(F)c2)c2c(N)ncnc21` [GSK2603358], with 6%; and `Clc1ccc(-c2nn3ncccc3c2-c2ccnc(Nc3ccc4c(c3)OCCO4)n2)cc1` [GW829116], with 12%.
As for `Nc1ncc(-c2cccnc2)c2scc(-c3ccc4c(c3)CCN4C(=O)Cc3ccccc3)c12` [GSK683281], the “%Inh” value is recorded as 11%.
